VP16 counter = Gal4-VP16 reporter inhibition counter-screen | Potency, µM (titrated, usually from 53.6 µM), for inactives: at the top dose activity, negative = inhibition, usual class: inhibitors | Drosophila S2 Gal4-VP16 UAS-luciferase, luminescence, 20 h | 310,000 tested, 3.5% active;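 also: Gal4-VP16 expression switched on by copper sulfate through the metallothionein promoter; potency is read from the fitted curve at half-maximal effect; % is scaled to controls: 0 for no effect and ±100 for the full control effect; nearly all actives have a fitted effect of over 50% in size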
Giardia kill = Giardia lamblia killing. Giardia lamblia trophozoite viability. activity change, % at 7.66 µM, hits read low. 340,000 tested, 0.15% active; in the data active = activity change below about -80%; inconclusive = between about -30% and that limit;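 also: parasites exposed to compound for two days anaerobically before the ATP read; % is scaled to controls: 0 for no effect and ±100 for the full control effect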
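Each well holds 100 Giardia trophozoites and compound. After two days (48 hrs) at 37 deg C in anaerobic conditions, ATP is quantified by luminescence.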
RORg inh = blocks mouse ROR gamma transcriptional activity. P51450. 310,000 tested, 5.4% active. Potency, µM (top dose mostly 53.6 µM), without a hit: at the top dose activity change, negative = inhibition, most hits filed as inhibitors. AID 2551. Drosophila S2 Gal4-RORgamma UAS-luciferase reporter, 20 h; also: potency is read from the fitted curve at half-maximal effect; % is scaled to controls: 0 for no effect and ±100 for the full control effect; nearly all actives have a fitted effect of over 60% in size
Target sequence (P51450 whole entry, looked up, the tested form may be a part): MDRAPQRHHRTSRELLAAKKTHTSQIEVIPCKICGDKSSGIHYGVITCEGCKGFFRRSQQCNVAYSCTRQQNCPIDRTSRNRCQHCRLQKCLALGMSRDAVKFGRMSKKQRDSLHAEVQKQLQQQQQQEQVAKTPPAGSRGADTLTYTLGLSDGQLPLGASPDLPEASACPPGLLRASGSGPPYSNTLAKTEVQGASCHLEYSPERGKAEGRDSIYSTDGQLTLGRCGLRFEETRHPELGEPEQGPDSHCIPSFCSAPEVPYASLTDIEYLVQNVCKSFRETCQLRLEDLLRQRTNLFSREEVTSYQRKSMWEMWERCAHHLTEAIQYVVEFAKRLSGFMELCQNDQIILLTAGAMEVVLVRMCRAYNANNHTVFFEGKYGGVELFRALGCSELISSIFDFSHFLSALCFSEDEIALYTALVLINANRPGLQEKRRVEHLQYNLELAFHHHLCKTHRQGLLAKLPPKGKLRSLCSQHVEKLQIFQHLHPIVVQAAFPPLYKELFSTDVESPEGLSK
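A Gal4/UAS one-hybrid system in insect cells: metallothionein-promoter Gal4–ROR gamma fusion plus Photinus luciferase reporter. Copper sulfate 700 uM final, 20 hr ambient incubation, luminescent detection after 10 min with reagent.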
BRCA1 expr up = increases BRCA1 expression | MCF7-BRCA1-FFLuc reporter, luminescence, 48 h; response scale: scaled: vehicle 0%, 10 µM genistein 100% | Potency, µM (series often up to 46.1 µM), for the others: at the highest dose activation, hits mostly activators | 380,000 tested, 1.1% active | AID 624202; also: potency is read from the fitted curve at half-maximal effect; nearly all actives have a fitted effect of over 80% in size
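Using MCF7 cells harboring a BRCA1 firefly luciferase reporter, plated 2 h before compound pinning, the screen measured luminescence after 48 h incubation. Responses were normalized to DMSO and 10 microM genistein, then fitted for concentration-effect.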
ELG1 repair inh = ELG1-dependent DNA repair inhibition; AID 504467; Potency, µM (doses to about 46.1 µM), for inactives: at the highest dose activity change, negative = inhibition, most hits filed as inhibitors; HEK293T ELG1-luciferase reporter, luminescence, 16 h; DNA damage induced by 5-fluorouridine; 330,000 tested, 2.3% active; also: potency is read from the fitted curve at half-maximal effect; % is scaled to controls: 0 for no effect and ±100 for the full control effect; nearly all actives have a fitted effect of over 55% in size
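Luminescence from the luciferase reporter, measured 30 min after ONE-Glo reagent at room temperature, was the read-out. Beforehand, 2,000 cells per well were exposed for 16 hr at 37 °C to 5-fluorouridine together with compound or vehicle.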
p53 reactivation = restores transcriptional activity of mutant p53 | 320,000 tested, 0.063% active | H1299 p53-A138V BP100-luciferase reporter, luminescence, 24 h | Potency, µM (top dose mostly 92.2 µM), without a hit: at the top dose activity change, positive = activation, actives largely listed as activators; also: potency is read from the fitted curve at half-maximal effect; % of control where 0% means no effect; nearly all actives have a fitted effect of over 45% in size
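p53-null H1299 cells stably carrying temperature-sensitive p53-A138V and a BP100-luciferase reporter were pinned with compounds (4-point, 1:5 series) and held 24 hrs at 37 deg C. Luminescence was read 10 min after detection reagent.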
* hit, by the source's call; ? = inconclusive; · = no result shown; [ ] = remark or other dose. Hits are enriched below; roughly 7.6% of the tested compounds scored in any of these assays. Unless noted, calls follow the shape of the dose curve; as a rule, active = well fitted curve in the direction sought with a large enough effect; inconclusive = small, poorly fitted or top-dose-only effect, or another doubt; inactive = no such curve, though single readings can be large; an effect the other way counts as inactive or inconclusive.

SMILES | VP16 counter | Giardia kill | RORg inh | BRCA1 expr up | ELG1 repair inh | p53 reactivation
CN(C)S(=O)(=O)c1cccc(NC(=O)C2CCN(S(=O)(=O)c3cccs3)CC2)c1 | · | 0.4 | · | -102.8% | 20.6µM* | -3.7%
O=C(CSc1nnc(Nc2ccccc2F)s1)Nc1cccc(S(=O)(=O)N2CCCCC2)c1 | 0.9% | -11.0 | ? | 1.3% | -10.8% | 25.3%
COCCCNC(=S)NNC(=O)c1cc(C2CC2)nc2ccccc12 | ? | 20.0 | 2.82µM* | 25.8% | -1.7% | -8.2%
COc1ccccc1NS(=O)(=O)c1cccc(C(=O)N/N=C/c2ccccc2OCC(=O)O)c1 | -2.2% | -5.1 | -6.3% | -4.4% | -11.7% | -5.0%
O=c1cnnc(N/N=C/c2ccccn2)[nH]1 | 8.2% | -3.3 | -1.1% | -43.5% | ? | 21.2%
C/C(=N\N1C(=O)c2ccccc2NC1c1ccccc1)c1ccccc1O (configuration not stated) | 2.82µM* | -8.3 | 0.562µM* | -27.4% | ? | 7.6%
Cc1ccc2nc(NC(=O)COC(=O)c3ccncc3)sc2c1 | 1.3% | 11.6 | 23.4% | 8.91µM* | ? | 19.1%
Cc1ccc(-c2nn(-c3ccccc3)cc2CN(Cc2ccccc2)C(=O)c2ccco2)o1 | -86.3% | 8.6 | ? | -2.1%[1.84 µM] | 18.4µM* | 1.0%
N#C/C(=C(/O)COC(=O)c1cccnc1Cl)c1nc2ccccc2[nH]1 | ? | 6.0 | 7.94µM* | 0.8% | -13.1% | 3.8%
Cc1cc(C(=O)CSc2nnc(C3COc4ccccc4O3)n2C)c(C)n1-c1ccc(F)cc1 (configuration not stated) | -3.5% | 2.9 | 25.1% | 0.0% | ? | 5.2%
O=C1CC(N2CCN(c3ccc(Cl)cc3)CC2)C(=O)N1c1ccc(F)cc1 (configuration not stated) | · | 20.7 | · | -3.6% | 3.8% | ·
Cc1cccc(-n2c(=S)[nH]c3c(oc4ccccc43)c2=O)c1 | 4.47µM* | -3.3 | 2.82µM* | -63.3% | ? | 11.7%
O=C(Nc1cccnc1)c1scc2c1OCCO2 | 0.2% | -0.7 | 14.6% | 21.7% | -29.4% | -1.8%
CCOC(=O)[C@]12CCC=C1N(CCC1=CCCCC1)C(=O)[C@H](CC(=O)NCc1cccc(C(F)(F)F)c1)C2 | · | · | · | -6.9% | · | ·
O=c1[nH]cnc2c1C(c1ccc(Cl)cc1)c1c(nc[nH]c1=O)O2 | -5.5% | 3.6 | -16.4% | -12.3% | ? | 6.1%
COc1ccc(NC(=S)Nc2ccc3nc(C)c(C)nc3c2)cc1 | -2.6% | -0.4 | 11.2µM* | -0.5% | -5.8% | 1.9%
COc1ccccc1N1CCN(C(=O)c2ccc([N+](=O)[O-])s2)CC1 | -9.0% | ? | 7.94µM* | -29.1% | -25.7% | 6.3%
Oc1ccc(-c2cc(-c3ccc(O)cc3)nc(-c3ccccc3)n2)cc1 | -5.5% | 11.8 | -15.0% | -83.4% | 0.0% | -12.9%
CCN(CC)Cc1c(O)ccc2cc(-c3nc4ccccc4n3C)c(=O)oc12 | 3.1% | -2.7 | 2.0% | 11.2µM* | ? | 5.0%
CC(C)(C)c1ccc(C(=O)Nc2ccc(CC(=O)O)cc2)o1 | 0.794µM* | -19.6 | 0.794µM* | -88.4% | 0.2% | -9.7%
CCOC(=O)c1cccc(C(=O)Oc2ccccc2)n1 | -2.9% | -27.5 | -0.1% | -1.3% | 0.0% | 0.1%
Cc1cccc(NC(=O)C2CCN(S(=O)(=O)c3c(C)noc3/C=C/c3ccco3)CC2)n1 | -20.3% | -1.0 | ? | -41.8% | 13µM* | -2.1%
CC1(C)Cc2c(sc(NC(=O)C(=O)NCCCN3CCOCC3)c2C#N)CO1 | -10.8% | -7.8 | -2.8% | -6.3% | 11.4% | 5.9%
COc1ccc(-c2ccc(SCC(=O)NCc3ccco3)nn2)cc1 | -1.5% | -14.4 | -12.0%[10 µM] | 48.7% | ? | 15.4%
O=C1c2cccc(Sc3ccccc3)c2C(=O)c2c(Sc3ccccc3)cccc21 | 24.0% | 12.0 | 19.1% | 1.4% | ? | 4.9%
SMILES | VP16 counter | Giardia kill | RORg inh | BRCA1 expr up | ELG1 repair inh | p53 reactivation
Cc1cccc(Cl)c1NC(=S)NCCc1ccccn1 | ? | 0.1 | ? | 4.8% | -3.0% | -3.9%
Cc1ccc(NC(=O)c2cc(=O)c3ccccc3o2)cc1S(=O)(=O)N1CCOCC1 | 9.7% | 0.2 | 31.4% | -2.9% | 23.1µM* | -3.6%
Cc1ccc(S(=O)(=O)N2CCC(C(=O)OCc3c(C)noc3C)CC2)cc1C | · | 15.0 | · | -22.3% | 9.6% | -2.9%
CCOc1ccc(NC(=O)c2ccc(F)c(S(=O)(=O)N3CCN(c4ccccn4)CC3)c2)cc1 | ? | -16.0 | 33.5% | -91.2% | 9.2µM* | 18.6%
O=C(NC(=S)Nc1ccccc1)C1CCCCC1 | 3.98µM* | -2.8 | 2.82µM* | ? | 2.4% | -7.6%
Oc1ccccc1/C=N/Nc1nc2ccccc2o1 | 3.98µM* | -1.4 | 0.501µM* | -37.5% | ? | ?
CCOC(=O)C1=C(C)NC(=S)NC1c1ccc(-c2ccc(Cl)cc2)o1 (configuration not stated) | 6.31µM* | 1.6 | 2.51µM* | -69.2% | ? | -6.0%
COc1ccc(N2CCN(C(=O)c3cc(-c4cc(OC)ccc4OC)nc4ccccc34)CC2)cc1 | · | 16.4 | · | -59.6% | 7.3µM* | ·
Nc1nnc(-c2cc3ccccc3oc2=O)s1 | · | -18.6 | 24.1%[0.365 µM] | 7.94µM* | ? | 7.9%
Cc1cc(C)cc(NC(=O)c2ccc([N+](=O)[O-])o2)c1 | ? | -94.8* | ? | -87.7% | ? | -13.5%
CSc1nnc2n(-c3ccc(C)cc3)c(=O)c3c4c(sc3n12)COC(C(C)C)C4 (configuration not stated) | 0.7% | -16.2 | -30.6% | -4.8% | -3.4% | -3.2%
COc1cc(C(=O)N/N=C/C2CC=CCC2)cc(OC)c1OC (configuration not stated) | ? | 12.2 | -35.8% | -71.6% | 9.7% | 10.2%
C=CCn1c(-c2cccc(Cl)c2)n[nH]c1=S | 7.08µM* | -16.2 | 3.98µM* | 0.0% | 2.4% | 3.9%
CC1(c2nc3ccccc3[nH]2)c2ccccc2C(=O)N1C1CC1 (configuration not stated) | · | · | · | 11.3% | · | ·
O=C1c2ccccc2C(=O)N1CCCCN(C(=O)c1cc([N+](=O)[O-])ccc1Cl)c1ccc(Cl)cc1 | -13.7% | 2.1 | 66.6% | -16.0% | 20.6µM* | -7.9%
COCCN(C(=O)c1cc(-c2ccccc2Cl)nc2ccccc12)c1c(N)n(CC(C)C)c(=O)[nH]c1=O | · | 7.2 | · | -15.3% | · | ·
COc1ccc(NC(=O)C23CC4CC(C2)CC(n2cnc(Br)n2)(C4)C3)c(OC)c1 | -41.1% | 20.4 | 5.62µM* | 0.0% | 0.0% | -2.4%
O=C(c1nnc(Cc2ccc(Cl)cc2)o1)N1CCc2ccccc2C1 | -6.6% | 18.3 | 15.0% | -4.2% | 20.8% | -2.4%
Cc1ccc(SCC(=O)Nc2ccccc2N2CCOCC2)cc1 | 6.5% | 3.9 | -12.5% | -7.6% | -9.6% | -1.2%
CC(C)(C)c1ccccc1NC(=O)c1cc(-c2ccncc2)nc2ccccc12 | · | 23.2 | · | -33.2% | 16.4µM* | -12.0%
O=C(CNC1CCCCC1)Nc1cccc([N+](=O)[O-])c1 | · | 3.9 | · | 38.0% | · | ·
COc1ccc2c(=O)c(Oc3ccc(C(=O)O)cc3)c(C(F)(F)F)oc2c1 | 12.6µM* | -3.3 | ? | -22.9% | ? | -12.0%

Bioassay records: PubChem, National Center for Advancing Translational Sciences (NCATS)
